PubChem BioAssay (EPA / NIEHS)
Calls of active or inactive are those of the source. The calls were made as follows: active = hit-call score of the fitted dose curve at least 0.9, where 1 is the maximum; inactive = score below 0.9.

Tests used:
Settings in all cases: mRNA level, 48 h; actives raise or lower the signal
[1] = read-out: Cytochrome P450 (CYP24A1), CYP24A1 (gene 1591); assay: LTEA_HepaRG_CYP24A1: Life Technologies and Expression Analysis (LTEA) Assay for Cytochrome P450 (CYP24A1) using HepaRG (AID 2283478)
Outline: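 qRT-PCR read-out: CYP24A1 transcript levels normalized to three housekeeping genes, bidirectional curve fits against 0.5% DMSO baseline. Human HepaRG cells treated 48 h with chemicals at eight concentrations from 100 uM in half-log steps.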

[2] = read-out: Cytochrome P450 (CYP1A2), CYP1A2 (gene 1544); assay: LTEA_HepaRG_CYP1A2: Life Technologies and Expression Analysis (LTEA) Assay for Cytochrome P450 (CYP1A2) using HepaRG (AID 2283479)
Outline: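 HepaRG, 48 h exposure, top 100 uM, half-log 8-pt, 0.5% DMSO vehicle, duplicates. Readout: TaqMan qRT-PCR of CYP1A2 mRNA, housekeeping-normalized (ACTB/GAPDH/POLR2A). Gain/loss fit relative to DMSO baseline.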

[3] = read-out: cysteine-aspartic acid protease (CASP8), CASP8 (gene 841); assay: LTEA_HepaRG_CASP8: Life Technologies and Expression Analysis (LTEA) Assay for cysteine-aspartic acid protease (CASP8) using HepaRG (AID 2283480)
Outline: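 HepaRG, 48 h exposure, duplicate wells; 8 conc, half-log from 100 uM, 0.5% DMSO. Serum-free induction medium. CASP8 mRNA by TaqMan qRT-PCR, norm. ACTB/GAPDH/POLR2A; gain/loss fitted vs DMSO.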

[4] = read-out: Cytochrome P450 (CYP2B6), CYP2B6 (gene 1555); assay: LTEA_HepaRG_CYP2B6: Life Technologies and Expression Analysis (LTEA) Assay for Cytochrome P450 (CYP2B6) using HepaRG (AID 2283481)
Outline: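 Read-out is CYP2B6 mRNA by TaqMan qRT-PCR, normalized to three housekeeping genes and fitted bidirectionally against 0.5% DMSO baseline. Human HepaRG cells received test chemicals for 48 h, top concentration 100 uM, half-log dilutions.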

[5] = read-out: Cytochrome P450 2C19 (Homo sapiens) (UniProt P33261); assay: LTEA_HepaRG_CYP2C19: Life Technologies and Expression Analysis (LTEA) Assay for CYP2C19 using HepaRG (AID 2283482)
Outline: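 HepaRG, 48 h chemical exposure, 8-pt half-log series from 100 uM in 0.5% DMSO, duplicates. Readout: CYP2C19 mRNA by TaqMan qRT-PCR, housekeeping-normalized. Bidirectional fit vs DMSO baseline; phenobarbital 1mM as induction control.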

CYP2C8 (gene 1558) = assay: LTEA_HepaRG_CYP2C8: Life Technologies and Expression Analysis (LTEA) Assay for CYP2C8 using HepaRG (AID 2283483)
Outline: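 CYP2C8 mRNA induction or loss, by qRT-PCR normalized to ACTB/GAPDH/POLR2A, is read in HepaRG cells after 48 h treatment. Concentrations run from 100 uM down in half-log dilutions, with 0.5% DMSO as vehicle and baseline.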

CYP2C9 (gene 1559) = assay: LTEA_HepaRG_CYP2C9: Life Technologies and Expression Analysis (LTEA) Assay for CYP2C9 using HepaRG (AID 2283484)
Outline: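 Cells plated 48 h, switched to serum-free induction medium, then treated in duplicate for 48 h at eight concentrations (max 100 uM, 0.5% DMSO). RNA then analysed by qRT-PCR for CYP2C9; curves fitted in both directions relative to DMSO.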

CYP2E1 (gene 1571) = assay: LTEA_HepaRG_CYP2E1: Life Technologies and Expression Analysis (LTEA) Assay for CYP2E1 using HepaRG (AID 2283485)
Outline: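 Human liver line HepaRG, plated 48 h, then serum-free induction medium + chemical x 48 h; 8-pt CRC from 100 uM, half-log, 0.5% DMSO, n=2. Readout: CYP2E1 mRNA qRT-PCR vs ACTB/GAPDH/POLR2A; bidirectional fit vs DMSO.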

[6] = read-out: Cytochrome P450 3A4 (Homo sapiens) (UniProt P08684); assay: LTEA_HepaRG_CYP3A4: Life Technologies and Expression Analysis (LTEA) Assay for CYP3A4 using HepaRG (AID 2283487)
Outline: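 HepaRG, 48 h exposure, 8-pt CRC from 100 uM (half-log), 0.5% DMSO, duplicates; serum-free induction medium. Readout: CYP3A4 mRNA, qRT-PCR, ACTB/GAPDH/POLR2A normalization. Bidirectional fit vs DMSO.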

[7] = read-out: DNA damage-inducible transcript 3 (DDIT3), DDIT3 (gene 1649); assay: LTEA_HepaRG_DDIT3: Life Technologies and Expression Analysis (LTEA) Assay for DNA damage-inducible transcript 3 (DDIT3) using HepaRG (AID 2283488)
Outline: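 HepaRG plated 48 h, switched to serum-free induction medium, dosed 48 h (100 uM top, half-log, 8 pts, 0.5% DMSO, n=2); RNA isolated; DDIT3 by qRT-PCR; bidirectional curve fit vs DMSO.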

[8] = read-out: Pro-epidermal growth factor (Homo sapiens) (UniProt P01133); assay: LTEA_HepaRG_EGF: Life Technologies and Expression Analysis (LTEA) Assay for Epidermal growth factor (EGF) using HepaRG (AID 2283489)
Outline: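 qRT-PCR readout of EGF transcript after 48 h chemical exposure of HepaRG cells; eight concentrations from 100 uM down in half-log steps, duplicate wells, 0.5% DMSO vehicle. Bidirectional curve fitting against DMSO baseline.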

[9] = read-out: Early growth response protein 1 (EGR1) transcription factor, EGR1 (gene 1958); assay: LTEA_HepaRG_EGR1: Life Technologies and Expression Analysis (LTEA) Assay for Early growth response protein 1 (EGR1) transcription factor using HepaRG (AID 2283490)
Outline: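 Read-out is EGR1 mRNA level by qRT-PCR, normalized to three housekeeping genes and analysed for gain or loss of signal against 0.5% DMSO. Source cells: human HepaRG, treated 48 h at up to 100 uM in half-log dilutions.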

[10] = read-out: Ezrin (EZR), EZR (gene 7430); assay: LTEA_HepaRG_EZR: Life Technologies and Expression Analysis (LTEA) Assay for Ezrin (EZR) using HepaRG (AID 2283491)
Outline: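 Read-out is EZR transcript level by qRT-PCR, normalized to three housekeeping genes and fitted bidirectionally against the DMSO control. Human HepaRG cells received test chemicals for 48 h at eight half-log concentrations up to 100 uM in 0.5% DMSO.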

[11] = read-out: Cytochrome P450 3A7 (Homo sapiens) (UniProt P24462); assay: LTEA_HepaRG_CYP3A7: Life Technologies and Expression Analysis (LTEA) Assay for CYP3A7 using HepaRG (AID 2283492)
Outline: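 CYP3A7 transcript levels were read by TaqMan qRT-PCR on Fluidigm arrays after 48 h chemical exposure of human HepaRG cells, with housekeeping-gene normalisation. Eight half-log concentrations up to 100 uM in 0.5% DMSO were tested in duplicate.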

CYP3A5 (gene 1577) = assay: LTEA_HepaRG_CYP3A5: Life Technologies and Expression Analysis (LTEA) Assay for CYP3A5 using HepaRG (AID 2283493)
Outline: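 HepaRG plated 48 h, switched to serum-free induction medium, chemicals added 48 h (max 100 uM, half-log, 0.5% DMSO). RNA isolated; CYP3A5 by TaqMan qRT-PCR. Gain/loss vs DMSO.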

[12] = read-out: Fatty Acid-Binding Protein 1 (FABP1), FABP1 (gene 2168); assay: LTEA_HepaRG_FABP1: Life Technologies and Expression Analysis (LTEA) Assay for Fatty Acid-Binding Protein 1 (FABP1) using HepaRG (AID 2283494)
Outline: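 HepaRG, 48 h post-plating switched to serum-free induction medium, then dosed 48 h (duplicate, 8 pts, ≤100 uM, 0.5% DMSO). RNA → Fluidigm TaqMan qRT-PCR, FABP1 normed to ACTB/GAPDH/POLR2A. Bidirectional curve fit vs DMSO.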

[13] = read-out: Cytochrome P450 4A22 (Homo sapiens) (UniProt Q5TCH4); assay: LTEA_HepaRG_CYP4A22: Life Technologies and Expression Analysis (LTEA) Assay for Cytochrome P450 4A22 (CYP4A22) using HepaRG (AID 2283495)
Outline: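 HepaRG, 48 h post-plating -> serum-free induction medium; dosed 48 h, duplicate, 8 conc. (100 uM top, half-log), 0.5% DMSO. Readout: CYP4A22 mRNA by qRT-PCR, ACTB/GAPDH/POLR2A normalization; gain/loss fit relative to DMSO.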

[14] = read-out: Cytochrome P450 7A1 (Homo sapiens) (UniProt P22680); assay: LTEA_HepaRG_CYP7A1: Life Technologies and Expression Analysis (LTEA) Assay for Cytochrome P450 7A1 (CYP7A1) using HepaRG (AID 2283496)
Outline: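 HepaRG cells plated 48 h, then switched to serum-free induction medium and exposed in duplicate for 48 h to 8-point half-log series from 100 uM in 0.5% DMSO. CYP7A1 mRNA by qRT-PCR (TaqMan), normalized to ACTB/GAPDH/POLR2A; bidirectional fit versus DMSO.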

[15] = read-out: Glutathione S-Transferase (GSTA2), GSTA2 (gene 2939); assay: LTEA_HepaRG_GSTA2: Life Technologies and Expression Analysis (LTEA) Assay for Glutathione S-Transferase (GSTA2) using HepaRG (AID 2283497)
Outline: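 HepaRG, 48 h dosing, 8-pt half-log CRC from 100 uM, 0.5% DMSO vehicle, n=2; RNA → Fluidigm TaqMan qRT-PCR; GSTA2 vs ACTB/GAPDH/POLR2A; gain/loss fit vs DMSO.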

CYP4A11 (gene 1579) = assay: LTEA_HepaRG_CYP4A11: Life Technologies and Expression Analysis (LTEA) Assay for CYP4A11 using HepaRG (AID 2283486)
Outline: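 CYP4A11 transcript levels were quantified by TaqMan qRT-PCR after HepaRG human liver cells were treated for 48 hours with test chemicals (top 100 uM, half-log dilutions, 0.5% DMSO). Gain or loss of signal was fitted relative to DMSO.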

Measured: outcome

Sequence of Cytochrome P450 3A7 (Homo sapiens) (P24462 whole entry, looked up): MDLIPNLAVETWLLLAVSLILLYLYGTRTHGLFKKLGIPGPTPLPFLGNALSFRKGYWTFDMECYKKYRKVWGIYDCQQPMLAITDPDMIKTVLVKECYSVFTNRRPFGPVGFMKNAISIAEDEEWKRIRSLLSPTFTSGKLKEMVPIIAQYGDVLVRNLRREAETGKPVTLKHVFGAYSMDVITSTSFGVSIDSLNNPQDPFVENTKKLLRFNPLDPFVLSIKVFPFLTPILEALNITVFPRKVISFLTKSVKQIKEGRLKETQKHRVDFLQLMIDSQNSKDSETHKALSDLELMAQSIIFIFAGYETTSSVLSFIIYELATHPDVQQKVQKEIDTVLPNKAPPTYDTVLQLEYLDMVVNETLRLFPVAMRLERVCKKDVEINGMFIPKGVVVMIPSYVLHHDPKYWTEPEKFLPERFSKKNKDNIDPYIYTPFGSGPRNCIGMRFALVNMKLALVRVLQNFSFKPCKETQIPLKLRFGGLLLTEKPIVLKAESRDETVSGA
Sequence of Cytochrome P450 2C19 (Homo sapiens) (P33261 whole entry, looked up): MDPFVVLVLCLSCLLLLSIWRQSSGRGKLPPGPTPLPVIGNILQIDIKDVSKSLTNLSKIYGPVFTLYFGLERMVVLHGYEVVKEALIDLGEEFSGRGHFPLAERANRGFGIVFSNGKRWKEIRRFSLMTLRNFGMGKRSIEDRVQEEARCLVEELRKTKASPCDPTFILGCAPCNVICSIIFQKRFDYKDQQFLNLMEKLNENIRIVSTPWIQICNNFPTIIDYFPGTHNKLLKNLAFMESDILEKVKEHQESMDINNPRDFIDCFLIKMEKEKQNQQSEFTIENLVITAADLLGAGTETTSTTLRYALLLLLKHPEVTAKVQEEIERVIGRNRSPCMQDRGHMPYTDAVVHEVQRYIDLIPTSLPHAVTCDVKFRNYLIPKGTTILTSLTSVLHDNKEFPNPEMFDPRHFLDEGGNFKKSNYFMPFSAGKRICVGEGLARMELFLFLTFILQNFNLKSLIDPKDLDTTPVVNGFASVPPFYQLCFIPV
Sequence of Cytochrome P450 3A4 (Homo sapiens) (P08684 whole entry, looked up): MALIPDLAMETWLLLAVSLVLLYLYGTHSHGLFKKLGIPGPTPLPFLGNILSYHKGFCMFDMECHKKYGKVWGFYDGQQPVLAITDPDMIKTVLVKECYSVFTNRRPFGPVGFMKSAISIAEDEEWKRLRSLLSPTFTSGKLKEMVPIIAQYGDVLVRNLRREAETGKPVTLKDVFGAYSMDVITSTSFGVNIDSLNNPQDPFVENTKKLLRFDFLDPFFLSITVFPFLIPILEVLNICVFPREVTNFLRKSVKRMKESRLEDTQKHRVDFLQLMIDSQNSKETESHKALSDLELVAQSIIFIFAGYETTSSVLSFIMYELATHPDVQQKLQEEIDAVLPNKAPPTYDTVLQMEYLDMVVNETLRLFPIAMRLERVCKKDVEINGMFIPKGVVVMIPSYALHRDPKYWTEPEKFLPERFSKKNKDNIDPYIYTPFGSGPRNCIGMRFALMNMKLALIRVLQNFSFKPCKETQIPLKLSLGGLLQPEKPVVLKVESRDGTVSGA

NC=O
inactive: [1] | [2] | [3] | [4] | [5] | CYP2C8 (gene 1558) | CYP2C9 (gene 1559) | CYP2E1 (gene 1571) | [6] | [7] | [8] | [9] | [10] | [11] | CYP3A5 (gene 1577) | [12] | [13] | [14] | [15]

CO[C@@H]1COCC[C@@H]1N[C@@H]1CC[C@@](C(=O)N2CCc3ncc(C(F)(F)F)cc3C2)(C(C)C)C1
inactive: [1] | [2] | [3] | [4] | [5] | CYP2C8 (gene 1558) | CYP2C9 (gene 1559) | CYP2E1 (gene 1571) | CYP4A11 (gene 1579) | [6] | [7] | [8] | [9] | [10] | [11] | CYP3A5 (gene 1577) | [12] | [14] | [15]

CCCCCCC(CCCCCCCCCCC(=O)OCC(COC(C)=O)OC(C)=O)OC(C)=O (configuration not stated)
inactive: [1] | [2] | [3] | [4] | [5] | CYP2C8 (gene 1558) | CYP2C9 (gene 1559) | CYP2E1 (gene 1571) | CYP4A11 (gene 1579) | [6] | [7] | [8] | [9] | [10] | [11] | CYP3A5 (gene 1577) | [12] | [14] | [15]
